Results: PubChem BioAssay AID652054 (National Center for Advancing Translational Sciences (NCATS), 2013)
Screen size: about 360,000 compounds; about 9,100 (2.5%) were called active. Another 4% or so got no clear call; they are omitted. The list comes from a sample in which actives are over-represented; it also holds similar structures and randomly drawn compounds. Values without a mark were called inactive. No stated cut-off is given here; in the data, active means max response below about -50%; inconclusive means no clear call, values can overlap the other calls; inactive means above that.
On the % scale 0 is the no-effect control and ±100 the full control effect.

What follows are compounds tested against D(3) dopamine receptor (Homo sapiens) (UniProt P35462) (assay: qHTS of D3 Dopamine Receptor Antagonist: qHTS). Settings: D3R cells, DiscoveRx beta-arrestin luminescence, antagonist mode; active compounds read low.
D(3) dopamine receptor (Homo sapiens), sequence (P35462 whole entry, looked up): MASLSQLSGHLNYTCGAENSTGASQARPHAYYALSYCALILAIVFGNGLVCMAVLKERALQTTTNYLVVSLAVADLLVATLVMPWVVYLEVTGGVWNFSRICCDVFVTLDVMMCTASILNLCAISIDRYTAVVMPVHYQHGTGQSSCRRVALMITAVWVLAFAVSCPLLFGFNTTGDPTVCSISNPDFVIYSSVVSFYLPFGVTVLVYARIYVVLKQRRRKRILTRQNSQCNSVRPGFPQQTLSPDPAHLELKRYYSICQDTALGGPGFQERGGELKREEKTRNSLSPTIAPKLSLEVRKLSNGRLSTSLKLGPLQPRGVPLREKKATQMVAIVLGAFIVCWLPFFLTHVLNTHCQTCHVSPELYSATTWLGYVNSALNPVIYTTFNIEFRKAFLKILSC
Outline: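 Cells plated overnight at 1500 cells/well, then exposed to library compounds with dopamine controls for 90 minutes at 37 degrees C. DiscoveRx reagent added for 30–60 minutes at room temperature; luminescence read, quantitative HTS format.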
With O=C(NCc1cccnc1)c1cc(C2CCCN(C(=O)C3CCCCC3)C2)on1 (stereo not given) the max response, negative = inhibition was 6.18%. Work on COC(=O)C1(C(=O)OC)C[C@H](c2ccccc2)N(Cc2ccccc2OC)[C@@H]1c1ccccc1 yielded a max response, negative = inhibition of -25.4%. In the case of COc1ccc(-n2cc(CNC3CCOCC3)c(-c3cccc(F)c3)n2)cc1, the max response, negative = inhibition is reported as -0.354%. Work on COc1cc2nnn(-c3ccncc3)c2cc1OC yielded a max response, negative = inhibition of 28%. Compound COc1ccc(-c2c(C#N)cnc(C)c2C)c(O)c1OC has a max response, negative = inhibition of 9.2%. COc1ccc(C(=O)NCC[N+](C)(C)C)cc1 gave a max response, negative = inhibition of 7.47%. S=C(Nc1ccc(Br)cc1)NC1CCN(Cc2ccccc2)CC1 was tested, and the max response, negative = inhibition was -58.1% (active). Work on CCCCNC(=O)C[C@@H]1C[C@@]2(C(=O)OCC)CCC=C2N(Cc2ccco2)C1=O yielded a max response, negative = inhibition of -17.5%. COc1cccc(-c2nc3nc(C)cc(C)n3c2NC2CCCCC2)c1 was tested, and the max response, negative = inhibition was -19.4%. CCc1cccc(CC)c1N1C(=O)CC(Sc2ccccc2N)C1=O (stereo not given) gave a max response, negative = inhibition of -0.919%. With Cc1cc(-c2n[nH]c(=S)n2/N=C/C(Br)=C/c2ccccc2)n[nH]1 the max response, negative = inhibition was -70.4% (active). In the case of CCOc1ccccc1NC(=O)CCN1CCN(S(=O)(=O)c2ccc(OC)cc2)CC1, the max response, negative = inhibition is reported as 38.4%. O=S(=O)(Nc1ccccc1Cl)c1cccc2nsnc12 was tested, and the max response, negative = inhibition was -8.87%. In the case of Cc1ccc(Cc2cnc(NC(=O)/C(C#N)=C/c3ccc(-c4cccc([N+](=O)[O-])c4)o3)s2)cc1, the max response, negative = inhibition is reported as -59.9% (active). With O=C(CSc1ncn[nH]1)NCc1ccc2c(c1)OCO2 the max response, negative = inhibition was 5.23%. With Cc1ccccc1S(=O)(=O)NC(=O)C1(C)CCN1C(=O)C1(c2ccccc2)CCCC1 (stereo not given) the max response, negative = inhibition was 15.6%. COc1ccc(S(=O)(=O)NC(C)C)cc1C(=O)NC1CCCCC1 gave a max response, negative = inhibition of 11.4%. Cc1c(C(=O)NCc2ccc(C#N)cc2)sc(=O)n1Cc1ccc(C(=O)N(C)C)cc1 was tested, and the max response, negative = inhibition was 16.1%. In the case of Cc1ccc(-c2c(N)nc3ncccn23)cc1, the max response, negative = inhibition is reported as 1.01%. Compound CCOC(=O)N1CCN(C(=O)c2ccccc2N(Cc2ccccc2)S(=O)(=O)c2ccc(OC)cc2)CC1 has a max response, negative = inhibition of -17.6%. For O=C(CSc1c2c(nc3ccc(Cl)cc13)CCCC2)NCc1ccco1, the max response, negative = inhibition was -79.5% (active). COc1cc(C(=O)NCC(c2ccco2)N2CCCC2)ccc1OCc1ccccc1 (stereo not given) gave a max response, negative = inhibition of 4.86%. Compound O=C(CN1CCOc2ccccc21)N1CCC(Cc2ccccc2)CC1 has a max response, negative = inhibition of 0%. In the case of O=C(Nc1ccc(F)c([N+](=O)[O-])c1)C1CC(=O)N(Cc2ccccc2)C1 (stereo not given), the max response, negative = inhibition is reported as 16.3%. With Cn1c(C(=O)NCCCN2CCN(c3cccc(Cl)c3)CC2)cc2c(=O)n(C)c3ccccc3c21 the max response, negative = inhibition was -103% (active).
